# Source: PubChem
# An excerpt weighted towards active compounds, which were near 2.3% of everything screened.
# Mcl1 Noxa PPI = Mcl-1/Noxa binding inhibitors, primary screen, biochemical, TR-FRET, 1536-well; inhibition, % at 21.7 µM; AID 1022, 2008; Induced myeloid leukemia cell differentiation protein Mcl-1 (Homo sapiens), Q07820; TR-FRET Mcl-1/Noxa peptide binding, 2 h; 220,000 tested, 1.5% active;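 active = compounds that cut the protein-peptide binding signal by more than 50% relative to plate controls in a single-dose test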;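 also: His-tagged Mcl-1 with rhodamine Noxa BH3 peptide and terbium anti-His antibody; 0% = Mcl-1 plus Noxa peptide wells and 100% = peptide-only wells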
# Bim-Mcl-1 = inhibitors of Bim peptide binding to Mcl-1, primary screen, biochemical, bead-based flow cytometry, multiplex; Induced myeloid leukemia cell differentiation protein Mcl-1 (Homo sapiens), Q07820; Bim peptide-Mcl-1 binding; inhibition, % at 10 µM; 190,000 tested, 0.1% active; AID 1009, 2008; in the data active = inhibition above about 40%;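 also: 0% = no compound tracer wells and 100% = peptide blocker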
# Bcl-xL primary = inhibitors of human Bcl-xL, primary screen, biochemical, fluorescence polarization, HTS; Bcl-2-like protein 1 (Homo sapiens), Q07817; GST-Bcl-xL / FITC-Bim BH3 peptide fluorescence polarization; inhibition, % at 10.9 µM; 320,000 tested, 0.7% active;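 active = inhibition above the mean of all tested compounds plus 3 SD, cutoff set per campaign, cut at about 30% in these data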;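 also: 0% = DMSO wells and 100% = unlabeled Bim-BH3 peptide competitor; inhibitors lower millipolarization by displacing the labeled peptide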
# Target sequence (Q07817 whole entry, looked up): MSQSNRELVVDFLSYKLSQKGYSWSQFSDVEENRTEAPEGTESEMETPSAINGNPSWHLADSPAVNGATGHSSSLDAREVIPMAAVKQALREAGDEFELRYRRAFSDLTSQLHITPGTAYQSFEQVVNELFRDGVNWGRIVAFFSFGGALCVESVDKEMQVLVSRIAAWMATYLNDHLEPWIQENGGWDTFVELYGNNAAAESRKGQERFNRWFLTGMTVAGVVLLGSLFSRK
# GLD-1 TGE inh = GLD-1/TGE RNA complex disruptors, primary screen, biochemical, fluorescence polarization; inhibition, % at 5.96 µM; 320,000 tested, 0.44% active; AID 2280, 2010; Female germline-specific tumor suppressor gld-1 (Caenorhabditis elegans), Q17339; purified GLD-1 + fluorescein TGE RNA;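 active = percent inhibition above a per-plate cutoff, the plate mean of test compounds plus 3 SD, cut at about 30% in these data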;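 also: 0% = DMSO wells with GLD-1 and probe and 100% = wells lacking GLD-1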
# Target sequence (Q17339 whole entry, looked up): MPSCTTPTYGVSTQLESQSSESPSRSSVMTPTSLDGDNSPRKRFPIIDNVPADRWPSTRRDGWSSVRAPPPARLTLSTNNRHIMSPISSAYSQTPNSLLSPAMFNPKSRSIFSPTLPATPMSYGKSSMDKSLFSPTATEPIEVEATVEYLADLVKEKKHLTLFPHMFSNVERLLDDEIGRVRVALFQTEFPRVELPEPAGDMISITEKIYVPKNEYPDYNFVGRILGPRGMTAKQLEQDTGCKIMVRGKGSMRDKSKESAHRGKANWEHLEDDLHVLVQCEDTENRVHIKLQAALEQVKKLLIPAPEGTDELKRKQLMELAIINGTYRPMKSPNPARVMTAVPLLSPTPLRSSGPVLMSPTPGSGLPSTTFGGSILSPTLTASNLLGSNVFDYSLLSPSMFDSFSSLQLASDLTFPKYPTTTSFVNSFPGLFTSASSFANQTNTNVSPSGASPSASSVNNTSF
# Mcl1-Bid inh = Mcl-1/Bid binding inhibitors, primary screen, biochemical, TR-FRET, 1536-well; 220,000 tested, 0.97% active; Induced myeloid leukemia cell differentiation protein Mcl-1 (Homo sapiens), Q07820; inhibition, % at 21.7 µM; TR-FRET Mcl-1/Bid-Dy647 peptide binding;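 active = compounds that cut the binding signal by more than half at the single screening dose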;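 also: His-tagged Mcl-1 with europium anti-His antibody binding Bid BH3 peptide; 0% = Mcl-1 plus peptide wells and 100% = peptide-only wells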
# MCL1-BIM inh = inhibitors of MCL1 binding to BIM-BH3, primary screen, biochemical, fluorescence polarization; Induced myeloid leukemia cell differentiation protein Mcl-1 (Homo sapiens), Q07820; GST-MCL1 / FITC-Bim-BH3 fluorescence polarization; inhibition, % at 10.9 µM; 320,000 tested, 0.68% active; AID 2057, 2009;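 active = inhibition above the mean inhibition of all tested compounds plus 3 SD, set per campaign, cut at about 40% in these data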;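 also: 0% = DMSO wells and 100% = unlabeled Bim-BH3 peptide control; higher means more loss of mP so more displacement of Bim peptide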
# BCLXL inh confirm = Bcl-xL inhibitors blocking Bim BH3 binding, confirmation, counter-screen for MCL1 inhibitor project, biochemical, fluorescence polarization | shares compounds with MCL1-BIM inh | GST-Bcl-xL / FITC-Bim BH3 peptide FP binding | inhibition, % at 10.9 µM | 1,700 tested, 54% active;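 active = inhibition above a cutoff equal to the mean inhibition of all tested compounds plus 3 SD, cut at about 30% in these data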;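 also: 0% = DMSO wells and 100% = unlabeled Bim BH3 control peptide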
# MCL1 BIM confirm = inhibitors of MCL1 binding to BIM-BH3, confirmation, biochemical, fluorescence polarization, triplicate. shares compounds with MCL1-BIM inh. inhibition, % at 10.9 µM. 1,700 tested, 61% active. GST-MCL1 / FITC-Bim-BH3 fluorescence polarization;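 active = inhibition above the average of all tested compounds plus 3 SD, cut at about 40% in these data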;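 also: 0% = DMSO wells and 100% = unlabeled Bim-BH3 control peptide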
# GLD-1 TGE cf = GLD-1/TGE RNA binding inhibitors, retest, confirmation, biochemical, fluorescence polarization, triplicate | GLD-1/FL-TGE RNA fluorescence polarization | 550 tested, 10% active | AID 2459, 2010 | shares compounds with GLD-1 TGE inh | inhibition, % at 5.96 µM;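 active = average inhibition across triplicates above the hit cutoff set in the primary screen, cut at about 32% in these data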;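 also: 0% = GLD-1 with RNA probe and DMSO and 100% = wells lacking GLD-1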
# Numbers without * were called inactive; nt = no result given; + = active, no number.
SMILES,Mcl1 Noxa PPI,Bim-Mcl-1,Bcl-xL primary,GLD-1 TGE inh,Mcl1-Bid inh,MCL1-BIM inh,BCLXL inh confirm,MCL1 BIM confirm,GLD-1 TGE cf
COc1ccc(-c2nc(CN3CCN(C(=O)c4ccco4)CC3)c(C)o2)c(F)c1,nt,nt,3,-1,nt,2,nt,nt,nt
N#CC(c1nc2ccccc2nc1N1CCCC1)S(=O)(=O)c1ccccc1 (stereo unspecified),19,-3,66*,40*,-25,70*,75*,76*,27
CN1C(=O)N(C)c2ccc(C=O)c3cccc1c23,22,2,72*,40*,16,73*,65*,94*,23
CCCCC1=CC2=C(c3ccco3)C(=O)C(C)(OC(=O)c3ccc(OC)cc3)C(=O)C2=CN1C1CCCCC1 (stereo unspecified),-8,nt,46*,39*,-112,52*,41*,59*,nt
Cc1ccc2c(c1)C1CC(C)(O2)N(c2cccc(C(=O)N3CCN(c4ccccn4)CC3)c2)C(=O)N1 (stereo unspecified),nt,nt,8,0,nt,6,nt,nt,nt
Cc1ccc(C(=O)NCC(=O)NCC(=O)OCC(=O)c2ccc(Br)cc2)cc1,-17,3,4,1,-40,54*,2,2,nt
Cc1ccc(NC(=O)CN(C)C(=O)c2cccc(Br)c2)cc1,nt,nt,-2,5,nt,-5,nt,nt,nt
CC(=O)N1CCN(c2ncnc3sc(-c4ccccc4)cc23)CC1,21,0,-3,8,6,-4,nt,nt,nt
Cc1ccc(C(=O)NCC(=O)NCC(c2cccs2)N(C)C)cc1C (stereo unspecified),nt,nt,nt,2,nt,nt,nt,nt,nt
CC1=CC(=O)c2c(O)ccc(O)c2C1=O,96*,23,88*,75*,99*,138*,102*,142*,33*
CC(C)CC(=O)Nc1nnc(S(=O)(=O)N2CCCCCC2)s1,nt,nt,4,3,nt,4,nt,nt,nt
CCN(CC)C(=O)Oc1ccc2c(c1)O/C(=C\c1ccco1)C2=O,nt,nt,2,-3,nt,1,nt,nt,nt
O=C(Cc1ccccc1)N/N=C/c1cccn1-c1ccc([N+](=O)[O-])cc1,7,12,1,1,-33,16,nt,nt,nt
Cc1ccc(C(=O)N/N=C/c2ccc(-c3ccc(Br)cc3[N+](=O)[O-])o2)o1,nt,nt,51*,36*,nt,62*,12,-11,35*
CCOC(=O)c1nnn(-c2nonc2N)c1CSc1ccc(C)cc1,-9,-2,3,-3,8,8,nt,nt,nt
CC(NS(=O)(=O)c1ccc2c(c1)oc(=O)n2C)c1ccccc1 (stereo unspecified),nt,nt,-21,-5,nt,-47,nt,nt,nt
CC(C)N1CCN(Cc2cccs2)CC1CCO (stereo unspecified),15,-1,nt,nt,-3,nt,nt,nt,nt
CCOC(=O)C1=C(COC(=O)c2ccc3ccccc3c2O)NC(=O)NC1C (stereo unspecified),nt,nt,61*,46*,nt,88*,25,24,1
NCCCC[C@H](NC(=O)C1CCNCC1)c1nnc([C@@H](N)CO)o1,16,-1,0,-8,20,-3,nt,nt,nt
CCCCSc1ccc(NC(=O)c2cccnc2)cc1,8,-3,76*,41*,-8,77*,3,9,0
COc1ccc(CCNc2nc3ccccc3n3nnnc23)cc1OC,20,3,54*,16,-3,55*,29,30,nt
Nc1ncc(-c2ccccc2)c(-c2ccc(O)cc2O)n1,nt,nt,50*,43*,nt,51*,14,16,11
Cc1nn2c(N)csc2nc1=O,28,13,57*,34*,8,58*,51*,59*,20
C(=Nc1cccc2c(N=Cc3ccco3)cccc12)c1ccco1,58*,4,82*,43*,-15,76*,25,22,3
CCOC(=O)c1c(C)oc2c1C(=O)c1ccccc1C2=O,20,0,7,-3,-19,4,nt,nt,nt
SMILES,Mcl1 Noxa PPI,Bim-Mcl-1,Bcl-xL primary,GLD-1 TGE inh,Mcl1-Bid inh,MCL1-BIM inh,BCLXL inh confirm,MCL1 BIM confirm,GLD-1 TGE cf
O=[N+]([O-])c1nn(-c2ccc3c(c2)OCCO3)n(O)c1=NCc1ccc(F)cc1Cl,10,-3,79*,32*,-17,67*,10,0,-3
COc1ccc(S(=O)(=O)C(C#N)c2nc3ccccc3nc2N2CCCCC2)cc1 (stereo unspecified),38,0,68*,69*,-51,79*,19,20,-2
Cc1ccc(C(=O)NCCc2csc(-c3cccnc3)n2)cc1,-10,-1,6,-2,-10,7,nt,nt,nt
CN(C)C(=O)c1ccc(NC(=O)COC(=O)C2(c3ccccc3)CCCC2)cc1,nt,nt,nt,6,nt,nt,nt,nt,nt
Nc1cccc(N2C(=O)c3cccc4c(N)ccc(c34)C2=O)c1,nt,nt,+,195*,nt,+,+,+,nt
O=C(Cc1ccc(S(=O)(=O)N2CCOCC2)s1)N1CCN(S(=O)(=O)c2cccc(Cl)c2)CC1,nt,nt,-3,-3,nt,-12,nt,nt,nt
COc1cccc(C(=O)N2CCN(C(=O)c3cccc(F)c3)CC2)c1,-27,0,76*,53*,-19,85*,0,0,5
c1ccc(-c2noc(CN3CCN(c4ccccc4)CC3)n2)cc1,-12,0,5,5,-43,6,nt,nt,nt
COc1ccc(Nc2nnc(SCc3cc(=O)n4ccsc4n3)s2)cc1,44,-1,66*,41*,-34,68*,-4,-3,36*
Cc1ccc(C(=O)COC(=O)CNC(=O)Cc2ccccc2)cc1,nt,nt,4,-4,nt,10,nt,nt,nt
CN(C(=O)CN1C(=O)c2cccc(N)c2C1=O)C1CCCCC1,nt,nt,61*,45*,nt,73*,56*,77*,49*
